According to PubChem BioAssay (Tox21):
“And” between values parts separate entries of the source, which are not always exact repeats. Equal entries are not always repeated. Results filed as inconclusive are left out. Entries that show only a call come without a potency. The source holds several records for some structures; these can differ, active in one and inactive in another. The source made the active and inactive calls. The call rests on the fitted dose curve; in most records, active means well fitted cell-killing curve with a large enough effect in the repeat runs; inconclusive means weak or mixed curves, or effect the other way; inactive means no such curve, though single readings can be large or run the other way.

Test: qHTS assay to identify small molecule antagonists of the sonic hedgehog signaling (Shh) pathway - cell viability counter screen (AID 1259367); further: nearly all actives have a fitted effect of over 55% in size
Settings: NIH/3T3 Gli1-Luc viability, CellTiter-Fluor, 24 h; series mostly up to 92.4 µM
Description: National Center for Advancing Translational Sciences [NCATS]
NIH Chemical Genomics Center [NCGC]
U.S. Environmental Protection Agency [EPA]
National Institutes of Environmental Health Sciences [NIEHS]
National Toxicology Program [NTP]
U.S. Food and Drug Administration [FDA]
The sonic hedgehog (Shh) pathway is essential for normal embryonic development. Dysregulation of the Shh pathway can cause severe developmental defects in organs. Therefore chemicals that interfere with the pathway are potential developmental toxicants. A cell line designated 3T3Gli1-Luc (DMB/OARSA/CFSAN/FDA, Laurel, MD), a NIH/3T3 derived clone containing stably integrated Gli1-Luc reporter is used to detect chemical interference of the Shh pathway, by changes in the expression of the firefly Luc gene under the control of the Gli1 transcriptional response element. This cell line was used to screen Tox21 libraries for identifying and prioritizing the potential developmental toxicants that interfere Shh pathway. Conditioned medium-stimulated mode was used to screen for chemicals inhibiting Shh signaling. The cytotoxicity of the compounds was tested in parallel by measuring the cell viability using CellTiter-Fluor assay system (Promega, Madison, WI) in the same wells.
Tox21 Assay Protocol Summary:
3T3 Gli1-Luc cells were dispensed at 2,000 per well in 5uL of culture medium into white solid bottom 1536-well plates (Greiner Bio-One, Monroe, NC) using a Multidrop Combi (Thermo Scientific, Waltham, MA) dispenser. The assay plates were incubated at 37 C and 5% CO2 for 4hr, and then 23nL of compounds dissolved in DMSO and positive control were transferred using a Pintool station (Wako, San Diego, CA). The compound transfer was followed by the addition of 1ul conditioned medium or assay buffer using two separate tips of Flying Reagent Dispenser (FRD, Aurora Discovery, San Diego, CA). The assay plates were incubated at 37C and 5% CO2 for 24hr. For viability read, after 23hr of compound treatment, 1uL of CellTiter-Fluor reagent (Promega Corporation, Madison, WI) was added to each well of the assay plates using Flying Reagent Dispenser (FRD, Aurora Discovery, San Diego, CA) and incubated the assay plates at 37C for 1hr. The fluorescence signal was quantified using a ViewLux plate reader (Perkin Elmer, Shelton, CT).
Potency means the concentration at half of the fitted maximal effect.

| SMILES | Potency | viability change, negative = cytotoxic |
| --- | --- | --- |
| N#CN=C1SCCN1Cc1ccc(Cl)nc1 | inactive |  |
| CCOC(=O)CC(SP(=S)(OC)OC)C(=O)OCC (stereo not given) | inactive |  |
| CCNP(=S)(OC)O/C(C)=C/C(=O)OC(C)C (stereo not given) | inactive |  |
| CC(Cc1ccccc1)NCCCCl (stereo not given) | inactive |  |
| O=C(Cl)OCc1ccccc1 | inactive |  |
| C=CCc1cc(OC)c2c(c1)OCO2 | inactive |  |
| COc1ccc(C=O)cc1O | inactive |  |
| NC(=O)CS(=O)C(c1ccccc1)c1ccccc1 (stereo not given) | inactive |  |
| C=CC=O | inactive |  |
| CON(C)C(=O)Nc1ccc(Br)cc1 | inactive |  |
| O=C1C2CC=CCC2C(=O)N1SC(Cl)(Cl)Cl (stereo not given) | inactive and 13.5 µM (active) |  |
| CCNc1nc(Cl)nc(NC(C)(C)C)n1 | inactive |  |
| COC[C@@H](NC(C)=O)C(=O)NCc1ccccc1 | inactive |  |
| CCc1cc(OC)c(C[C@H](C)N)cc1OC | inactive |  |
| CNC(=O)Oc1ccccc1C(C)C | inactive |  |
| CC(C)C(C)(N)C#N (stereo not given) | inactive |  |
| ClC(Cl)(Cl)Cl | inactive |  |
| CC(=NC#N)N(C)Cc1ccc(Cl)nc1 | inactive |  |
| CN1C(=O)COc2c(C(=O)NC3CN4CCC3CC4)cc(Cl)cc21 (stereo not given) | inactive |  |
| C=C1C[C@@H]2[C@H](CC[C@]3(C)C(=O)CC[C@@H]23)[C@@]2(C)C=CC(=O)C=C12 | inactive |  |

| SMILES | Potency | viability change, negative = cytotoxic |
| --- | --- | --- |
| Oc1ccc(Cc2ccc(O)cc2)cc1 | inactive |  |
| COc1ccc(CN2CCNCC2)c(OC)c1OC | inactive |  |
| CN(C)C1CCCCC1 | inactive |  |
| CCC1(CC)C(=O)C=CNC1=O | inactive |  |
| CCCCCCC(=O)CCCCCC/C=C/C[C@@H](O)[C@H](O)[C@@](N)(CO)C(=O)O |  | -0.502% [at 19 µM] (inactive) |
| O=C(Cl)c1ccccc1 | inactive |  |
| CC(C)(C)C(=O)Cl | inactive |  |
| C=C(Cl)CSC(=S)N(CC)CC | inactive |  |
| CC1N=C(N)OC1c1ccccc1 (stereo not given) | inactive |  |
| CCCCS(=O)(=O)Cl | inactive |  |
| CON(C)C(=O)Nc1ccc(Br)c(Cl)c1 | inactive |  |
| Cc1ccc2cc(C)ccc2c1 | inactive |  |
| Cc1cccc2sc3nncn3c12 | inactive |  |
| O=C(O)CBr | inactive |  |
| CN=CNc1ccc(C)cc1C | inactive |  |
| CC(C)(C)c1cc(O)ccc1O | inactive |  |
| CC[C@@H](CO)NC(=O)[C@@H]1C=C2c3cccc4[nH]cc(c34)C[C@H]2N(C)C1 | inactive |  |
| C=CCN1CC[C@]23CCCC[C@H]2[C@H]1Cc1ccc(O)cc13 | inactive |  |
| CN(C)CCc1c[nH]c2cccc(OP(=O)(O)O)c12 | inactive |  |
| CCN[C@@H](C)Cc1cccc(C(F)(F)F)c1 | inactive |  |
